From PubChem BioAssay
Sampled rows, rich in hits. Any-hit rate of the full collection: about 2.1%.
ADAM10 inh: human ADAM10 inhibitors, primary screen, biochemical, QFRET, HTS; Disintegrin and metalloproteinase domain-containing protein 10 (Homo sapiens), O14672; recombinant ADAM10, EDANS/DABCYL FRET peptide cleavage, 3 h; inhibition, % at 7 µM; hit rate 0.62% among 370,000;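 active means inhibition above a per-campaign cutoff equal to the mean of compounds falling between control-based bounds plus 3 SD, cut at about 20% in these data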;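 further: 0% = DMSO wells while the 100% control is not disclosed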
PLC-gamma1 inh: PLC-gamma1 enzyme inhibitors, primary screen, biochemical, fluorescence, purified enzyme; inhibition, % at 12.2 µM; hit rate 0.84% among 370,000; AID 720700, 2013; fluorogenic substrate; 1-phosphatidylinositol 4,5-bisphosphate phosphodiesterase gamma-1 (Homo sapiens), P19174; in the data active means inhibition above about 9.5%
ADAM17 inh: ADAM17 inhibitors, primary screen, biochemical, QFRET; recombinant ADAM17, EDANS/DABCYL FRET peptide cleavage; Disintegrin and metalloproteinase domain-containing protein 17 (Homo sapiens), P78536; AID 720648, 2013; hit rate 0.83% among 370,000; inhibition, % at 6.95 µM;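 active means inhibition above the mean of compounds lying between control limits plus 3 SD, set per campaign, cut at about 8.5% in these data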;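 further: 0% = DMSO-only wells as the low control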
Rce1 inhib: yeast Rce1p protease inhibitors, primary screen, biochemical, fluorescence, cell-free homogeneous | yeast membranes, quenched prenylated peptide cleavage fluorescence | hit rate 0.27% among 290,000 | AID 2563, 2010 | calls only;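 active means fall in fluorescence gain of 50% or more versus controls, with final raw signal at or below 3038400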;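 further: plate controls were neutral control wells for no effect and wells lacking membranes for full effect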
Target sequence (Q03530 whole entry, looked up): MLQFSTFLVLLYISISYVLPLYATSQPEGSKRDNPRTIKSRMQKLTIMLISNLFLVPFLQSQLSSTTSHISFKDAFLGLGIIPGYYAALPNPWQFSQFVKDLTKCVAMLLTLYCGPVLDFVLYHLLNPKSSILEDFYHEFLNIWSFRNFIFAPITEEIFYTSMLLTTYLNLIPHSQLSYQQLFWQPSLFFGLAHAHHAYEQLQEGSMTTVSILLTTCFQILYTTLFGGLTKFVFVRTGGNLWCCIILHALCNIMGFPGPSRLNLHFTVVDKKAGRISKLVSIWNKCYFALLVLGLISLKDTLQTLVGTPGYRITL
PLCb3 inh: human PLC-beta3 inhibitors, primary screen, biochemical, fluorescence; 1-phosphatidylinositol 4,5-bisphosphate phosphodiesterase beta-3 (Homo sapiens), Q01970; Purified PLC-beta3, fluorogenic substrate; inhibition, % at 12.2 µM; hit rate 0.18% among 370,000; in the data active means inhibition above about 11%;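 further: 0% = median of compound wells on plate and 100% = full blocker control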
ADAM10 counter: ADAM10 inhibitors, counter-screen for ADAM17 exosite inhibitor project, biochemical, FRET, human ADAM10. hit rate 47% among 2,900. shares compounds with ADAM17 inh. AID 743256, 2014. inhibition, % at 6.95 µM. recombinant ADAM10, EDANS/DABCYL FRET peptide cleavage, 3 h;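 active means mean inhibition over the triplicate runs exceeds the activity threshold set in the earlier primary screen, cut at about 20% in these data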;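 further: 0% = DMSO wells and 100% = marimastat wells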
ADAM17 confirm: ADAM17 inhibitors, hit retest, confirmation, biochemical, QFRET peptide cleavage; shares compounds with ADAM17 inh; recombinant ADAM17, EDANS/DABCYL QFRET peptide cleavage; inhibition, % at 6.95 µM; hit rate 65% among 2,900; AID 743257, 2014;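 active means mean inhibition across replicates above the hit cutoff set in the primary screen, cut at about 8.5% in these data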;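 further: 0% = DMSO wells and 100% = marimastat wells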
The depositor's hits bear a star; i = inactive; . = no result given.

SMILES	ADAM10 inh	PLC-gamma1 inh	ADAM17 inh	Rce1 inhib	PLCb3 inh	ADAM10 counter	ADAM17 confirm
CCc1nnc(NC(=O)CSc2ncnc3c2oc2ccccc23)s1	0	2	0	i	4	.	.
COc1c(C)cc(Br)cc1C(=O)Nc1ccc(Cc2ccncc2)cc1	5	2	3	i	-2	.	.
O=C(NCc1ccc(F)cc1)c1cc(C2CCCN(C(=O)c3cccs3)C2)on1 (stereo unspecified)	-10	-1	-3	.	-1	.	.
CC(=O)c1ccccc1OCC(=O)Nc1cccc(S(=O)(=O)N2CCCC2)c1	-11	9	9.3*	.	-3	10	4
Cc1ccccc1-n1nc2c(c1NC(=O)c1ccc(S(=O)(=O)N(C)C)cc1)CSC2	18	8	13*	i	2	18	9.4*
O=C1Nc2ccccc2C12OCC(COc1ccc(Cl)cc1)O2 (stereo unspecified)	16	-1	11*	i	-6	8	6
Cc1ccc(C(=O)N2CCN(c3ccccc3Cl)CC2)cc1[N+](=O)[O-]	3	3	2	i	2	.	.
O=C(Cc1cccc2ccccc12)NC(=S)Nc1cccc(C(=O)O)c1	-3	0	2	i	-3	.	.
O=C(NCC1CCN(C(=O)C(=O)c2cccs2)CC1)c1cccnc1	-2	1	-3	.	1	.	.
O=C(CSc1nnc(-c2cccnc2)n1-c1ccc(Cl)cc1)Nc1ccccc1-c1ccccc1	6	0	2	.	1	.	.
C[C@@]12C(=O)N(c3cccc(Cl)c3)C(=O)N1[C@H](c1ccc(Cl)cc1)[C@@H]1C(=O)N(C3CCCCC3)C(=O)[C@@H]12	14	3	10*	i	3	38*	22*
O=C(NCCn1cc(SCc2ccc(F)cc2)c2ccccc21)c1c(F)cccc1F	12	-2	9.3*	i	-2	41*	21*
O=C(NC(=S)Nc1ccccn1)c1cccc([N+](=O)[O-])c1	0	1	1	i	-6	.	.
C[C@H](O)[C@@H]1C(=O)N2CCc3c([nH]c4cccc(-c5ccccc5)c34)[C@@H]2C[C@@H]1N(C)C(=O)c1ccco1	i	-278	-162	.	-353	.	.
O=C(c1[nH]c(C(F)(F)F)nc1-c1ccccc1)N1CCC(Cc2ccccc2)CC1	6	3	12*	.	2	8	7
O=C(Nc1ccc(Cl)c(C(=O)N2CCOCC2)c1)c1ccccc1	4	1	-1	i	-3	.	.
c1ccc(CC2CCN(C(c3cccs3)c3nnnn3C3CCCC3)CC2)cc1 (stereo unspecified)	8	-4	-3	i	0	.	.
O=C(c1ccc(F)cc1)N1CCC(C(=O)N2CCN(S(=O)(=O)c3cccc(Cl)c3)CC2)CC1	-4	3	9.6*	i	-4	-7	2
Cn1cccc1/C=C1\SC(=S)N(NC(=O)c2ccc(F)cc2)C1=O	15	-8	13*	i	-23	8	4
CCOC(=O)CC/C(=N\NC(N)=O)c1ccc(OC)c(Cl)c1	-2	7	-2	i	0	.	.
Cc1ccc([N+](=O)[O-])cc1N/C=C1\CCCCC1=O	-4	-6	0	i	-10	.	.
CCCCN(C(=O)c1ccc(OC)c([N+](=O)[O-])c1)c1c(N)n(CCC)c(=O)[nH]c1=O	1	-1	-5	i	-6	.	.
CCOc1ccc(NC(C)c2cc(Cl)ccc2O)cc1 (stereo unspecified)	6	-4	-4	i	0	.	.
O=C(CN1CCN(c2ccc(O)cc2)CC1)Nc1cc(S(=O)(=O)N2CCCCC2)ccc1Cl	17	0	10*	i	5	17	11*
O=C(Nc1cccc(-n2cccn2)c1)C1CCCN(Cc2ccccc2F)C1 (stereo unspecified)	-3	5	11*	i	-1	-9	-1
SMILES	ADAM10 inh	PLC-gamma1 inh	ADAM17 inh	Rce1 inhib	PLCb3 inh	ADAM10 counter	ADAM17 confirm
COC(=O)c1cccc(C(=O)N2CCCC(Nc3ccc(C)c(C)c3)C2)c1 (stereo unspecified)	10	2	11*	i	2	18	7
COc1ccccc1C(=O)NC(=O)CSc1nncn1C(C)C	-8	0	-4	i	-6	.	.
N=c1c2c(ccn1CCCCc1ccccc1)Oc1ccc3ccccc3c1C2c1ccccc1 (stereo unspecified)	20	1	9.6*	.	1	20*	14*
COc1ccc(OC)c(C2C(C(N)=O)=C(C)Nc3nc(-c4cccc(Cl)c4)nn32)c1 (stereo unspecified)	-1	-4	9.3*	i	-1	10	6
CCc1nc2ccccc2c(C(=O)OCC(=O)Nc2cccc(S(=O)(=O)NC3=NCCCCC3)c2)c1C	15	7	6	i	-13	.	.
O=c1cc(COn2nnc3ccc(C(F)(F)F)cc32)nc2sccn12	16	7	11*	i	7	7	8.9*
c1ccc(-c2nnc(SCC3CCCO3)nc2-c2ccccc2)cc1 (stereo unspecified)	5	1	0	i	4	.	.
CCOc1cccc(-c2cc(NCCc3ccccn3)n3nccc3n2)c1	-495	-209	-130	.	-270	.	.
C=CC[C@@H](CC(=O)N(CCO)Cc1ccccc1)C(=O)N[C@H](COC(=O)[C@H](CC=C)CC(=O)OC(C)(C)C)Cc1c[nH]c2ccccc12	17	3	9.9*	.	1	48*	23*
Cc1cccc(NC(=O)CSc2nnc(SCc3ccc(Cl)cc3)s2)c1	12	-2	8.8*	.	-9	15	12*
CC(C)NC(=O)N(C)C[C@H]1Oc2ccc(NC(=O)Nc3ccccc3)cc2C(=O)N([C@@H](C)CO)C[C@@H]1C	-4	4	11*	.	1	2	5
COc1ccc(C)cc1NC(=O)CSc1nnc(COc2ccc(Cl)cc2)n1Cc1ccco1	20	0	11*	i	-2	32*	18*
CCc1nc(SCc2ccc(OCC(C)C)cc2)n[nH]1	20*	2	10*	i	0	15	7
O=C(NCc1ccccc1)c1ccc(C(=O)NCc2ccccc2)cc1	-5	5	-3	.	1	.	.
Cn1c(=O)n(Cc2ccccc2)c(=O)c2c1nc1n2CCCN1CCc1ccccc1	9	-3	3	i	1	.	.
C[C@@H](c1ccccc1)N1C[C@H](COCc2ccccc2)Oc2cc(N3CC[C@@H](O)C3)ccc2S1(=O)=O	12	6	10*	.	4	16	6
